# PubChem BioAssay (Tox21)
# Inconclusive results are not listed. Entries that show only a call come without a potency. A number with no mark means an inactive call. Active and inactive are the calls of the source. Calls come from the whole dose curve; as a rule, active = well fitted activation curve with a large enough effect in the repeat runs; inconclusive = weak or mixed curves; inactive = no such curve, though single readings can be large or run the other way.
# Biological target: Nuclear receptor subfamily 1 group I member 2 (Homo sapiens) (UniProt O75469)
# Sequence (O75469 whole entry, looked up): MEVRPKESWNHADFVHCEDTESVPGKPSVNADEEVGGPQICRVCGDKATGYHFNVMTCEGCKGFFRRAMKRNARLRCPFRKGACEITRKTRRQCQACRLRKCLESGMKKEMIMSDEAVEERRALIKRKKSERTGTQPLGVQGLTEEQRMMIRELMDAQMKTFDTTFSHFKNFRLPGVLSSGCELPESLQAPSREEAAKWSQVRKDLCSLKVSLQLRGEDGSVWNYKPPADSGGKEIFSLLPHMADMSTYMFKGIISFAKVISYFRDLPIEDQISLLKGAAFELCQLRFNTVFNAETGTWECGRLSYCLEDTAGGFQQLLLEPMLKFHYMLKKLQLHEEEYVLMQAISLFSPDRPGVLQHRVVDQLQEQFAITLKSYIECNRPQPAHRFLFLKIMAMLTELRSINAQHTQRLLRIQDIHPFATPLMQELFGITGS
# Experiment: Human pregnane X receptor (PXR) small molecule agonists, qHTS assay (AID 1346982); note: nearly all actives have a fitted effect of over 35% in size
# Details: PXR-Luc HepG2, CYP3A4 luciferase reporter, 24 h; series mostly up to 92.4 µM
# Text: National Center for Advancing Translational Sciences [NCATS]
# NIH Chemical Genomics Center [NCGC]
# U.S. Environmental Protection Agency [EPA]
# National Institutes of Environmental Health Sciences [NIEHS]
# National Toxicology Program [NTP]
# The human pregnane X receptor (hPXR) regulates the expression of several drug metabolizing enzymes and induction of these proteins is a major mechanism for developing drug resistance in cancer. One such key enzyme catalyzing the drug metabolism is cytochrome P450 3A4 (CYP3A4). Changes in CYP3A4 expression affect drug metabolism, thereby reducing the therapeutic efficacy and altering toxicological response to a drug and which finally causes adverse drug interaction. To screen Tox21 libraries for compounds that activate hPXR-mediated CYP3A4 gene expression, PXR-Luc HepG2 cells were used.
# PXR-Luc HepG2 cells were dispensed at 2,000 per well in 5uL of assay medium containing 5% charcoal-stripped FBS into white solid bottom 1536-well plates (Corning Life Sciences, Corning, NY) using a Multidrop Combi (Thermo Scientific, Waltham, MA) dispenser. The assay plates were incubated at 37 C and 5% CO2 for 5hr, and then 23nL of compounds dissolved in DMSO and positive control were transferred using a Pintool station (Wako, San Diego, CA). The assay plates were incubated at 37C and 5% CO2 for 24hr. For luciferase read, 4uL of ONE-Glo reagent (Promega Corporation, Madison, WI) was added to each well of the assay plates using Flying Reagent Dispenser (FRD, Aurora Discovery, San Diego, CA) and incubated the assay plates at room temperature for 30min. The luminescence signal was quantified using a ViewLux plate reader (Perkin Elmer, Shelton, CT).
# Potency is the fitted concentration of half-maximal effect.
Structure (SMILES),Potency,activation
O=C(O)Cc1cn(-c2ccccc2)nc1-c1ccc(Cl)cc1,inactive,–
O=C(NCCN1CCOCC1)c1ccc(Cl)cc1,inactive,–
N#Cc1ccc(C(=O)O)cc1,inactive,–
O=C(CS(=O)Cc1ccco1)NC/C=C\COc1cc(CN2CCCCC2)ccn1 (stereo not given),inactive,–
COc1ccc2nc(SCc3ncc(C)c(OC)c3C)[nH]c2c1,23.7 µM (active),–
CN(C)C(=O)CNC(=O)Cc1ccccc1,inactive,–
CC(=O)Nc1ccc(S(=O)(=O)Cl)cc1,inactive,–
CCCCN,inactive,–
CCOc1cc([N+](=O)[O-])c(OCC)cc1N1CCOCC1,30.6 µM (active),–
CN(C)CCOCCO,inactive,–
NS(=O)(=O)c1ccc(NC(=O)CCC(=O)O)cc1,inactive,–
CC(C)CCCC(C)(C)O,inactive,–
CCC(C)NC(N)=O (stereo not given),inactive,–
Cc1ccc2ccc(Cl)cc2n1,inactive,–
CC(=O)/C=C/C1C(C)=CCC(C)C1(C)C (stereo not given),19.3 µM (active),–
O=C(NCCc1c[nH]c2ccccc12)c1cccnc1,26.6 µM (active),–
O=C1c2ccccc2C(=O)C1c1ccccc1,inactive,–
C[C@@H](Oc1ccc(CNC(=O)c2cccnc2Oc2ccc3c(c2)OCO3)c(F)c1)C(=O)O,inactive,–
Cc1ccccc1N=O,inactive,–
COc1ccc(OC)c(Cl)c1,inactive,–

Structure (SMILES),Potency,activation
Oc1ccccc1-c1nnco1,inactive,–
CC(C)C[C@H](NC(=O)CNC(=O)[C@H](Cc1ccc(O)cc1)NC(=O)[C@H](CO)NC(=O)[C@H](Cc1c[nH]c2ccccc12)NC(=O)[C@H](Cc1cnc[nH]1)NC(=O)[C@@H]1CCC(=O)N1)C(=O)N[C@@H](CCCN=C(N)N)C(=O)N1CCC[C@H]1C(=O)NCC(N)=O (stereo in doubt),inactive,–
O=C(CCNNC(=O)c1ccncc1)NCc1ccccc1,inactive,–
CC(=O)NCCCCCC(=O)O,inactive,–
Cc1cccc2nccnc12,inactive,–
CCCCCCCC/C=C\CCCCCCCC(=O)OCCCC,–,3.05% [at 19 µM]
O=C(O)CCSSCCC(=O)O,inactive,–
CCn1ccc(NS(=O)(=O)c2ccc(N)cc2)nc1=O,inactive,–
Nc1cccc(O)c1,inactive,–
CCCC(=O)C(C)=O,inactive,–
CC(C)=CCOC(=O)c1ccccc1,inactive,–
C[C@@H](O)[C@H]1C(=O)N2C(C(=O)O)=C(SCCN=CN)C[C@H]12,inactive,–
CCOC(=O)/C=C/c1ccccc1,inactive,–
Cc1ccsc1/C=C/C1=NCCCN1C,inactive,–
CC(=O)NCc1c(I)c(NC(C)=O)c(I)c(C(=O)O)c1I,inactive,–
O=S(=O)(O)c1ccc2cc(O)c(S(=O)(=O)O)cc2c1,inactive,–
CC(C)C(=O)OCCc1ccccc1,inactive,–
CCCOC(=O)C(C)O (stereo not given),inactive,–
O=C(O)c1cc(Cl)cc([N+](=O)[O-])c1Cl,inactive,–
CCCCCCCCCCl,inactive,–
